For assay [1], the target named is Cytochrome P450 3A4 (Homo sapiens) (UniProt P08684). Description: qHTS Assay for Inhibitors and Substrates of Cytochrome P450 3A4 (AID 884). Note: series mostly up to about 57 µM; nearly all actives have a fitted effect of over 50% in size. In outline: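 20 nM human CYP3A4 with 25 uM Luciferin-PPXE (at KM) in 200 mM KPO4, preincubated 10 min with compound; NADPH regeneration started a 60 min RT reaction. Luciferin detected by luminescence, normalized to 57 uM ketoconazole as full inhibition.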
(In general: Quantitative high-throughput screening tests each substance at several concentrations.)

Assay [2] has as its target Furin (Homo sapiens) (UniProt P09958). The assay can be described thus: Furin counterscreen qHTS for Zika virus inhibitors (AID 1347149). Note: nearly all actives have a fitted effect of over 70% in size. Note: potency is the fitted concentration of half-maximal effect. In outline: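 Fluorogenic cleavage of BOC-RVRR-AMC (2 microM final, Km ~15 µM) was monitored (ex 340, em 450 nm) at 37C after 15 min RT preincubation of 5 nM furin with compounds in HEPES pH 7.0 buffer with CaCl2 and Triton X-100. Percent inhibition was fitted to a 4-parameter Hill curve.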
(In general: Counterscreens check selectivity or assay interference.)

Assay [3] relates to Zika virus NS2B-NS3 protease (linked construct). Description: Confirmatory screen NINDS AMC qHTS for Zika virus inhibitors (AID 1347152). Note: nearly all actives have a fitted effect of over 70% in size. Note: potency is the fitted concentration of half-maximal effect. The essentials: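 In this dose-response qHTS, AMC release from 10 microM Bz-Nle-KRR-AMC by 1 nM linked protease is measured over 15 minutes (about 20% conversion) at pH 8.0. Percent inhibition is fitted to a 4-parameter Hill curve.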
For assay [4], the system named is Zika virus NS2B-NS3 protease (unlinked complex). Description: Confirmatory screen GU AMC qHTS for Zika virus inhibitors (AID 1347153).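 For Potency: enzyme at 25 nM with substrate at 10 µM below its Km of 18.3 µM; potency is the fitted concentration of half-maximal effect.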 Note: nearly all actives have a fitted effect of over 70% in size. The essentials: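 Noncovalent NS2B hydrophilic domain/NS3 protease complex (25 nM) in 10 mM Tris-HCl pH 8.0, 0.01% Tween 20 was preincubated 15 min at room temperature with compounds. Then 10 µM AMC substrate (Km 18.3 µM) was added; fluorescence was read over 15 min and fitted to a 4-parameter Hill equation.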

Assay [5] is described as follows: Confirmatory screen NINDS Rhodamine qHTS for Zika virus inhibitors (AID 1347161). Note: nearly all actives have a fitted effect of over 60% in size. Note: potency is the fitted concentration of half-maximal effect. The essentials:
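Rhodamine110-peptide cleavage (1.5 µM substrate) by 25 nM linked NS2B-NS3 enzyme at pH 8.0 (Tris, Tween 20), after 15 min RT preincubation with compounds; 15-min fluorescence change normalized to controls and Hill-fitted.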

Assay [6] has as its system Zika virus NS2B-NS3 protease (linked construct). Description: 384 well plate NINDS Rhodamine confirmatory qHTS for Zika virus inhibitors (AID 1347164). Note: potency is the fitted concentration of half-maximal effect; nearly all actives have a fitted effect of over 65% in size. The essentials:
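Compounds are incubated about 15 minutes with linked protease (5, 30 or 60 nM final). Rhodamine 110-tagged Ac-LKRR substrate (10 microM final) is added and fluorescence measured after 25 minutes.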

Assay [7] can be described thus: Vero cells viability qHTS for Zika virus inhibitors (AID 1347167). In outline:
(§1)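 Counter-screen for cytotoxicity of hits from NS2B-NS3 protease qHTS. Overnight-attached cells (2.5 x 10^5 cells/mL, DMEM/4% FBS) were dosed in titration, incubated 24 to 48 hours, then assayed by CellTiter Glo.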

Assay [8] can be described thus: HepG2 cells viability qHTS for Zika virus inhibitors (AID 1347168). In outline:
as §1

A short description of assay [9]: Primary qHTS for small molecule stabilizers of the endoplasmic reticulum resident proteome: Secreted ER Calcium Modulated Protein (SERCaMP) assay (AID 1508630). The essentials: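 GLuc-SERCaMP-expressing SH-SY5Y cells, pretreated 16 h with compound, are challenged with thapsigargin to empty ER calcium stores; after 4 h, coelenterazine is added directly to the medium and luminescence is imaged.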

For assay [10], the target named is Glucocorticoid receptor (Homo sapiens) (UniProt P04150). Description: GR-GFP Redistribution (AID 450;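 active = compounds whose dose series gives a full or clear partial fitted curve of increased nuclear translocation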; note: potency is the fitted concentration of half-maximal effect). The following applies: U2OS GR-GFP nuclear translocation, laser cytometry, 2 h.
Assay [11] has the same target. Description: GR-EFC Redistribution (AID 451; calls by dose curve; note: potency is the fitted concentration of half-maximal effect). The following applies: CHO-K1 GR-EFC translocation, beta-gal luminescence, 2 h. In outline:
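CHO-K1 cells stably expressing nuclear-localized β-gal enzyme acceptor and GR fused C-terminally to the enzyme donor fragment; ligand-driven nuclear translocation restores β-gal by complementation. Compounds titrated up to 46 uM final, 2 h at 37 °C; luminescence read.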

The target in assay [12] is Mitogen-activated protein kinase 10 (Mus musculus) (UniProt Q61831). The assay can be described thus: JNK3 AlphaScreen Assay (AID 530; active = well fitted curve in either direction with a large enough effect, not every such curve was filed as active;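 note: kinase came from lysate of stimulated human HepG2 cells; signal reports phosphorylation of biotinylated GST-cJun 1-79 at Ser73 with 10 µM ATP; series mostly up to about 57 µM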). The essentials:
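JNK3 came from HepG2 lysates pre-activated with IL-1beta and TNF-alpha and phosphorylated biotinylated GST-cJun (1-79) at 10 uM ATP, pH 7.6, room temperature. Compounds were titrated. AlphaScreen signal used anti-phospho-cJun (Ser73) antibody.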
(Alpha assays give light when donor and acceptor beads are brought close together.)

Assay [13] has as its target Cytochrome P450 3A4 (Homo sapiens) (UniProt P08684). The assay can be described thus: qHTS Assay for Activators of Cytochrome P450 3A4 (AID 885). Note: nearly all actives have a fitted effect of over 65% in size. In outline:
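20nM CYP3A4 + 25uM Luciferin-PPXE (=KM), 200mM KPO4; cpd 10 min RT; NADPH regen, 60 min RT; stop w/ detection buffer, 20 min; luminescence. Normalized to 57 uM ketoconazole.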

Assay [14] concerns the target DNA dC->dU-editing enzyme APOBEC-3G (Homo sapiens) (UniProt Q9HC16). Description: qHTS for inhibitors of Vif-A3G interactions: Validation (AID 588379). In outline: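 HeLa cells stably expressing Vif and A3G-eYFP, 700 cells/well, incubated overnight at 37 deg C, then exposed to compound overnight at 37 deg C. Inhibition of Vif-mediated degradation read as increased yellow fluorescence (Ex 488/Em 500-530) by laser-scanning cytometry.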

For assay [15], the system named is Zika virus NS2B-NS3 protease. The assay can be described thus: Primary screen GU AMC qHTS for Zika virus inhibitors (AID 1347154). Note: potency is the fitted concentration of half-maximal effect; nearly all actives have a fitted effect of over 70% in size. The essentials: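 Unlinked Zika NS2B hydrophilic domain/NS3 protease domain noncovalent complex (25 nM final) in 10 mM Tris-HCl pH 8.0, 0.01% Tween 20, with AMC peptide substrate. Fluorescence (ex 340, em 450 nm) change over 15 min, room temperature; percent inhibition fitted to 4-parameter Hill equation.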

The target in assay [16] is Rap guanine nucleotide exchange factor 3 (Homo sapiens) (UniProt O95398). The assay can be described thus: Confirmatory qHTS for antagonist of cAMP-regulated guanine nucleotide exchange factor 3 (EPAC1) (AID 1645880). Note: nearly all actives have a fitted effect of over 55% in size. In outline:
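Nucleotide exchange uses 100 nM EPAC1, 250 nM RAP1B-BODIPY-GDP and 50 uM GDP, with compounds in a concentration-titration series. After 5 min at room temperature, fluorescence (480 nm ex/540 nm em) is read every 5 min for 30 min. Data are normalized to control ATA and DMSO.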

The target is the same in assay [17]. Description: Confirmatory qHTS for agonist of cAMP-regulated guanine nucleotide exchange factor 3 (EPAC1) (AID 1645881).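 Note: EPAC1 catalysed release of BODIPY-GDP from Rap1B seen as fluorescence loss; nearly all actives have a fitted effect of over 75% in size.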
In assay [18] the target is Rap guanine nucleotide exchange factor 4 (Homo sapiens) (UniProt Q8WZA2). The assay can be described thus: Confirmatory qHTS for antagonist of cAMP-regulated guanine nucleotide exchange factor 4 (EPAC2) (AID 1645885). Note: nearly all actives have a fitted effect of over 25% in size.
The nature of assay [19]: ZIKV-mCherry secondary qHTS for Zika virus inhibitors (AID 1347158). Note: top concentration of the series differs between compounds. In outline:
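Vero cells, 5,000/well, plated overnight at 37 °C, then compound added and infected with recombinant ZIKV-mCherry at MOI 1 for 48-72 h. PFA-fixed, Hoechst nuclear stain, high-content imaging; cells with mCherry intensity above 450 RFU scored infected, reported as percent infection.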

Assay [20] has as its system Zika virus NS2B-NS3 protease (linked). Description: 384 well plate NINDS AMC confirmatory qHTS for Zika virus inhibitors (AID 1347163). Note: nearly all actives have a fitted effect of over 50% in size. Note: potency is the fitted concentration of half-maximal effect. The essentials: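 Linked protease 5/30/60 nM final; cpds up to 1 mM final, ~15 min preinc. Substrate Ac-VKTGKR-AMC 30 microM final. RT, dark, 25 min; FI ex 355/em 460; normalized to no-enzyme/no-inhibitor ctrls.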
The nature of assay [21]: Tertiary RLuc qRT-PCR qHTS assay for Zika virus inhibitors (AID 1347169). Note: top concentration of the series differs between compounds; nearly all actives have a fitted effect of over 55% in size. In outline:
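Orthogonal cell-based infection assay using recombinant ZIKV-RLuc (Cambodian) in Vero cells; compound added prior to virus at MOI 1-2. Incubation lasts 48-72 hrs at 37 degrees C before live-cell Renilla substrate is added and luminescence measured.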

For assay [22], the target named is DNA repair nuclease/redox regulator APEX1 (Homo sapiens) (UniProt P27695). The assay can be described thus: Confirmation qHTS Assay for Inhibitors of the Human Apurinic/apyrimidinic Endonuclease 1 (APE1) (AID 2572). Note: potency is the fitted concentration of half-maximal effect; nearly all actives have a fitted effect of over 30% in size. The settings on record: purified APE1, fluorogenic abasic-site DNA cleavage. In outline: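 Fluorescence gain at 598 nm (Ex 525 nm) reports APE1 cleavage of a TAMRA/BHQ-2-labelled duplex carrying a tetrahydrofuran abasic site, 50 nM final. Activity taken as third-minus-first kinetic read after 15 min compound preincubation, room temperature.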

Assay [23] shares this target. The assay can be described thus: qHTS FP-Based Assay for Inhibitors of the Human Apurinic/apyrimidinic Endonuclease 1 (APE1) (AID 2573).
The nature of assay [24]: Confirmatory screen GU Rhodamine qHTS for Zika virus inhibitors qHTS (AID 1347157). In outline:
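Percent inhibition derives from the 15-min fluorescence change (ex 480, em 540 nm), normalized to no-enzyme and no-inhibitor wells. Reactions contained 25 nM NS2B-NS3 complex and 1.5 microM substrate in 10 mM Tris-HCl pH 8.0.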

Unmarked numbers belong to inactive results. Inconclusive results are not listed. Some of the results follow. Activity calls are given as the source filed them. Unless noted, calls come from the whole dose curve; as a rule, active = well fitted curve in the direction sought with a large enough effect; inconclusive = small, poorly fitted or top-dose-only effect, or another doubt; inactive = no such curve, though single readings can be large; an effect the other way counts as inactive or inconclusive.

Chain of Furin (Homo sapiens) (P09958 whole entry, looked up): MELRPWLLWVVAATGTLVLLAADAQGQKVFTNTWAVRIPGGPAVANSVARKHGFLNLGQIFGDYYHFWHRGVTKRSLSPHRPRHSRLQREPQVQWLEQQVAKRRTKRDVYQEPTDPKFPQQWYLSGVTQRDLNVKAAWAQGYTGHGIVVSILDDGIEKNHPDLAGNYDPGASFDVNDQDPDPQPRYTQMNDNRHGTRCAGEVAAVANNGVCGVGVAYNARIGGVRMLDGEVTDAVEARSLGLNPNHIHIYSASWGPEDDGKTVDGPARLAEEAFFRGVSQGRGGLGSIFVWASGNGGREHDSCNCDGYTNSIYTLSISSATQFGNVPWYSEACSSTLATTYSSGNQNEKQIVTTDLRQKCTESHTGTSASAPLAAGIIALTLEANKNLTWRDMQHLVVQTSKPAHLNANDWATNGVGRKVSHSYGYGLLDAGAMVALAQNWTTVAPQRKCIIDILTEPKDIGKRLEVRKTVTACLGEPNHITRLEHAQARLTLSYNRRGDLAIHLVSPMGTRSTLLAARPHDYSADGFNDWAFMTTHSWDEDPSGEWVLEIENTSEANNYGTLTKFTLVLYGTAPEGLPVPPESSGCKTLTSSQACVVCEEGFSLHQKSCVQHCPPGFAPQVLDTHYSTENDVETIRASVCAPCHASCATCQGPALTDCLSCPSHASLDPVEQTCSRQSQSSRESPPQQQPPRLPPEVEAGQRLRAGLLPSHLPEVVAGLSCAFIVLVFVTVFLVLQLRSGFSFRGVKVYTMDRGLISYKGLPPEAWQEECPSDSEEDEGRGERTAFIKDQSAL
Chain of Cytochrome P450 3A4 (Homo sapiens) (P08684 whole entry, looked up): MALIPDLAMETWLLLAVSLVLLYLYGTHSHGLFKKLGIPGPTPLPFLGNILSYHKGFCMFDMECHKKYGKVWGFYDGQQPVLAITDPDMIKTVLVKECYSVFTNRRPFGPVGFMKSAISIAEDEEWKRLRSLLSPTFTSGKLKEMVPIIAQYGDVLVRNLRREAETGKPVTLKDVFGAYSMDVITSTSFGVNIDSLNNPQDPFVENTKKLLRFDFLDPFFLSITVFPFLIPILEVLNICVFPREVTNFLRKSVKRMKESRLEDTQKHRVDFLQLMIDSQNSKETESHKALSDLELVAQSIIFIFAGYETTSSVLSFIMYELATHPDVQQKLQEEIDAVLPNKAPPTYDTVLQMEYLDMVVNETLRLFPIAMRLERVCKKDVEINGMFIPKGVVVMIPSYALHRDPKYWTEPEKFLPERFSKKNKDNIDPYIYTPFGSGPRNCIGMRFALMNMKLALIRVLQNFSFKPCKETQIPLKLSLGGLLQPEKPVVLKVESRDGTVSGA
Chain of Glucocorticoid receptor (Homo sapiens) (P04150 whole entry, looked up): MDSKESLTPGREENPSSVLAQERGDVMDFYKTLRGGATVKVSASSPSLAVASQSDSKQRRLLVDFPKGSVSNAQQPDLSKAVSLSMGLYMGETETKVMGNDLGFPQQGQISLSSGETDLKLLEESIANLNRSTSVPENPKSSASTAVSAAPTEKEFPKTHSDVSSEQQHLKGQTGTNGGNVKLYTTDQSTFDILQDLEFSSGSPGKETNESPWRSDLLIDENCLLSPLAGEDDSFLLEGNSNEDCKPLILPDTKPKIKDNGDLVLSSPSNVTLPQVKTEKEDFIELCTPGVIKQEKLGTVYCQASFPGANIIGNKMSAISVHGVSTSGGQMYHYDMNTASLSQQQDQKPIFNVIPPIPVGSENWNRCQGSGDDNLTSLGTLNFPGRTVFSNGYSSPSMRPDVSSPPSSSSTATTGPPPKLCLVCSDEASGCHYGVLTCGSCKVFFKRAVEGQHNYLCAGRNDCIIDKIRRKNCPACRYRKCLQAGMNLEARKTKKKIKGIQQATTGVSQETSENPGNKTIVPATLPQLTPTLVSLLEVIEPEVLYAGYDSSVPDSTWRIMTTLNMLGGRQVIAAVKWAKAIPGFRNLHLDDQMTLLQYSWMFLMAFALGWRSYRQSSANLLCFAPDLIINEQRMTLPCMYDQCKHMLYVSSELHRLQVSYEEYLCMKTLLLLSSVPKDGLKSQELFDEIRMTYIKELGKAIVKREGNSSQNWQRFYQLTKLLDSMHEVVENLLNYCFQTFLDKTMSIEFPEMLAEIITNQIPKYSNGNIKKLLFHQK
Chain of Rap guanine nucleotide exchange factor 3 (Homo sapiens) (O95398 whole entry, looked up): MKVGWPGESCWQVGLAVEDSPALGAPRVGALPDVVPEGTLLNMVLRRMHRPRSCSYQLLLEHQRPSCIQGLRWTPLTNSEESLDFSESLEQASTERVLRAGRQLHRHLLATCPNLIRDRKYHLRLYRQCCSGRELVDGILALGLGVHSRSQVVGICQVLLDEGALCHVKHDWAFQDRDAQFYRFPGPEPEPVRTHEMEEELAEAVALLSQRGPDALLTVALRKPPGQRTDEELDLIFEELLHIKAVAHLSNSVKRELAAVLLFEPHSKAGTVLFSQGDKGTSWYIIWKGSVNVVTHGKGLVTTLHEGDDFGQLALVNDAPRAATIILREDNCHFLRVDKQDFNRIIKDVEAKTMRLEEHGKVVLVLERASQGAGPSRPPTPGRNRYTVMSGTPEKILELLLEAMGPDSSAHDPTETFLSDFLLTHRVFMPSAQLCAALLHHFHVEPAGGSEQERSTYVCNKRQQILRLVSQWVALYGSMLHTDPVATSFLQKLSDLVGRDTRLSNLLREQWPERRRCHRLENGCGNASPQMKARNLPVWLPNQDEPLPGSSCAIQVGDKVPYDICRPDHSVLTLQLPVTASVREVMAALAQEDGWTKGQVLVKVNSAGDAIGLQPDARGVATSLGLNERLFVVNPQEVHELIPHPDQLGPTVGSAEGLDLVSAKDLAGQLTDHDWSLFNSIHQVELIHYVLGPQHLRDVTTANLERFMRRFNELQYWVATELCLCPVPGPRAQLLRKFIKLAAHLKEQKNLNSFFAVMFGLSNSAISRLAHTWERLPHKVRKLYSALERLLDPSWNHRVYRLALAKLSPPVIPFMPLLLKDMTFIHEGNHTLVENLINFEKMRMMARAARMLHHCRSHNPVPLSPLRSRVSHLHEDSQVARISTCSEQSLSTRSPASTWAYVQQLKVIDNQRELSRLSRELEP
Chain of DNA repair nuclease/redox regulator APEX1 (Homo sapiens) (P27695 whole entry, looked up): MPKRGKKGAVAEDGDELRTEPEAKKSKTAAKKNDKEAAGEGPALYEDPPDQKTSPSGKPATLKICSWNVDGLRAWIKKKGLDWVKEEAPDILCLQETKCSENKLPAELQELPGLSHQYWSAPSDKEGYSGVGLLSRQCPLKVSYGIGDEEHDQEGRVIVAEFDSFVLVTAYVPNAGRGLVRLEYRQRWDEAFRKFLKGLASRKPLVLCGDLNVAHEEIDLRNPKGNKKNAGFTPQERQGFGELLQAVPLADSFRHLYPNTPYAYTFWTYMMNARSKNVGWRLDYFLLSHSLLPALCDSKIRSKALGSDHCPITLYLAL
Chain of Rap guanine nucleotide exchange factor 4 (Homo sapiens) (Q8WZA2 whole entry, looked up): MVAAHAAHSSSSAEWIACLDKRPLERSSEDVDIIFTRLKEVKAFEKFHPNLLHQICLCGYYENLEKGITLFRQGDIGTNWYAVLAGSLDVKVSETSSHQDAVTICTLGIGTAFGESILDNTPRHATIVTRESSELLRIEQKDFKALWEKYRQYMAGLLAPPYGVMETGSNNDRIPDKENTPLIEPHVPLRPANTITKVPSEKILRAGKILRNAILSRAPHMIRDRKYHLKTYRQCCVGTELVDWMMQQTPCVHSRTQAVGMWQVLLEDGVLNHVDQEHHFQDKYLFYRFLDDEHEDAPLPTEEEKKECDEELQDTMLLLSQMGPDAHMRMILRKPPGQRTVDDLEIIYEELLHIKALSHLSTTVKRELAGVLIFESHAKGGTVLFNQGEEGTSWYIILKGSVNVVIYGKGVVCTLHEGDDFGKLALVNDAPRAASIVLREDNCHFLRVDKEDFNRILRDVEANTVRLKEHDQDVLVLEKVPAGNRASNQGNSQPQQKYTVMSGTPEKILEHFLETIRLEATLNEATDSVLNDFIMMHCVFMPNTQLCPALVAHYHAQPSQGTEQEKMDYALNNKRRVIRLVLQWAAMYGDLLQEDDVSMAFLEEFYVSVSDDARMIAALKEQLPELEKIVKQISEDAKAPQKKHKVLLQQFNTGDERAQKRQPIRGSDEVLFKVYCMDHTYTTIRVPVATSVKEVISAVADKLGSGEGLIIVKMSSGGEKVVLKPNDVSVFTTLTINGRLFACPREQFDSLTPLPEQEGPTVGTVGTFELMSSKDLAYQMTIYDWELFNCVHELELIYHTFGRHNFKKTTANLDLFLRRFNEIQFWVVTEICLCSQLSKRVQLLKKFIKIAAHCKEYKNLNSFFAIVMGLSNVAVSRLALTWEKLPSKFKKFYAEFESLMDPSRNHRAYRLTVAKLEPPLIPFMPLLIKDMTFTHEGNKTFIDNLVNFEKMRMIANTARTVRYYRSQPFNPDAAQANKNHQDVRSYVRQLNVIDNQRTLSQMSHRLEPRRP
Chain of DNA dC->dU-editing enzyme APOBEC-3G (Homo sapiens) (Q9HC16 whole entry, looked up): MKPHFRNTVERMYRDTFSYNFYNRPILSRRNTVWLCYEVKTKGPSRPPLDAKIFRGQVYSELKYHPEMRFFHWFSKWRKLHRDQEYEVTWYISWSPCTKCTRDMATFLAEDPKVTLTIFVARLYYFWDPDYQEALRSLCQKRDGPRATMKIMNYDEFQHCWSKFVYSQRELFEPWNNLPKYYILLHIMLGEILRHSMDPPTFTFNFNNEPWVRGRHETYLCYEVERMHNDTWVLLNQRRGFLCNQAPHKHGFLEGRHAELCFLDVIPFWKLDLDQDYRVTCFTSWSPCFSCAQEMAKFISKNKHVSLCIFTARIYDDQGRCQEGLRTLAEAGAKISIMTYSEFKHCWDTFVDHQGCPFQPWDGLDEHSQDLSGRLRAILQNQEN

As for `O=C(O)c1c(Sc2ccccc2)c2cc(Cl)ccc2n1Cc1ccc(Cl)cc1`, the Potency result in assay [1], in assay [7], in assay [8] and in assay [9] was “inactive” throughout. For the same molecule, the Potency in assay [2] is 21.5 µM (active); in assay [3], 6.81 µM (active); in [4], 19.2 µM (active); in [5], 1.24 µM (active); in [6] it was 22.4 µM (active).
As to `COc1ccc(-c2nc(C(=O)N3CCN(C)CC3)sc2-c2ccc(OC)cc2)cc1`, the Potency in assay [10] is above 46 µM; in [11], above 46 µM; in assay [2] it was 13.5 µM (active); in [3] it was 24.1 µM (active); in assay [15], 26.7 µM (active). Besides, the Potency result in assay [12], in assay [13], in assay [14], in assay [5], in [7] and in [8] was “inactive” in each case. The Potency result in assay [16] and in assay [18] was “inactive” throughout. The outcome in [17] was inactive.
In the case of `CC(=O)C(N=Nc1ccc(S(=O)(=O)Nc2ccccn2)cc1)C(=O)Nc1ccc(Cl)cc1` (stereo not drawn), the Potency result in assay [2], in [19] and in assay [21] was “inactive” throughout. For the same molecule, the Potency in assay [3] was 44.7 µM (active); in assay [5], 20 µM (active); in assay [20] it was 22.4 µM (active); in assay [6] it was 25.1 µM (active).
`CCN(CC)c1ccc(/C=N/NC(=O)c2ccc(O)cc2)cc1`: in [2], the Potency was 24.1 µM (active). For the same molecule, the Potency entry in assay [3], in assay [7], in assay [8], in [21] and in assay [9] was “inactive” throughout.
Turning to `Cc1cccc(C)c1NS(=O)(=O)c1ccc(NS(=O)(=O)c2ccc3c(c2)OCCO3)cc1`, the Potency entry in assay [2], in [3] and in assay [4] was “inactive” throughout. Also, the Potency in [20] was 200 µM (active); in [6], 126 µM (active).
For the molecule `CC1(C(=O)O)NCCc2cc(O)c(O)cc21` (stereo not drawn), the figures for the Potency in assay [2], in [15] and in [5] were 24.1 µM (active), 10.6 µM (active) and 27.8 µM (active), respectively. Besides, the Potency result in [20], in assay [7], in assay [8], in assay [21] and in [9] was “inactive” throughout.
Turning to `O=c1c(O)c(Br)ccc2c(Br)c(O)c(O)c(O)c12`, the Potency in [22] is 0.316 µM (active); in [2], 23.5 µM (active); in assay [24], 39.8 µM (active); in [5] it was 7.94 µM (active); in assay [20], 158 µM (active); in assay [6], 89.1 µM (active). The molecule was called inactive in [23]. The Potency result in [19], in assay [21] and in assay [9] was “inactive” throughout.
`N#C/C(=C\c1ccc(Br)cc1)c1nc(-c2cc3cc(Br)ccc3oc2=O)cs1`: the Potency result in assay [2], in assay [3], in [4] and in assay [21] was “inactive” each time.
